# Measurements published in PubChem BioAssay (Tox21).
# Values without a mark were called inactive. Results filed as inconclusive are left out. A call without a number means that no potency is given here. Calls of active or inactive are those of the source. Unless noted, the call rests on the fitted dose curve; in most records, active means well fitted curve in the direction sought with a large enough effect in the repeat runs; inconclusive means weak or mixed curves; inactive means no such curve, though single readings can be large; an effect the other way counts as inactive or inconclusive.
# How the values were obtained:
# [1] = qHTS assay to identify small molecule antagonists of the TGF-beta/Smad signaling pathway - cell viability counter screen (AID 1346824); further: nearly all actives have a fitted effect of over 50% in size
# Method in brief: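 SBE-bla HEK 293T cells were plated overnight at 37 C, then given compounds in DMSO plus TGF-beta1 (added as 0.25 ng/mL solution) for 5 hr. After the bla read, CellTiter-Glo was added to the same wells and luminescence read after 30 min at room temperature.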
# [2] = qHTS assay to identify small molecule agonists of the TGF-beta/Smad signaling pathway - cell viability counter screen (AID 1346829); further: top concentration of the series differs between compounds; nearly all actives have a fitted effect of over 45% in size
# Method in brief: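 Tox21 qHTS format: SBE-bla HEK 293T cells treated with DMSO-dissolved compounds for 5 hr; CellTiter-Glo luminescence after 30 min at room temperature.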
# [3] = Human pregnane X receptor (PXR) small molecule agonists, qHTS cell viability counter screen (AID 1346977); further: nearly all actives have a fitted effect of over 50% in size
# Method in brief: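 Cytotoxicity counter screen run in the same wells as the PXR luciferase assay, using PXR-Luc HepG2 cells in charcoal-stripped serum medium. Viability: CellTiter-Fluor fluorescence after 24hr compound treatment.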
# [4] = Caspase-3/7 induction in HepG2 cells by small molecules, qHTS assay (AID 1346978); further: nearly all actives have a fitted effect of over 15% in size
# Method in brief: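 Wild-type HepG2 cells (2,000/well) were settled 5 h at 37 C, 5% CO2, then exposed to compounds in DMSO for 17 h. Caspase-3/7 activity was read by luminescence 30 min after adding Caspase-Glo 3/7 reagent at room temperature.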
# [5] = Caspase-3/7 induction in CHO-K1 cells by small molecules, qHTS cell viability counter screen (AID 1346979); further: nearly all actives have a fitted effect of over 35% in size
# Method in brief: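 Cytotoxicity counter screen run in parallel with the caspase-3/7 assay: CHO-K1 cells, 16hr compound treatment at 37C, then CellTiter-Fluor for 1hr before fluorescence reading.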
# [6] = Caspase-3/7 induction in CHO-K1 cells by small molecules, qHTS assay (AID 1346980); further: nearly all actives have a fitted effect of over 15% in size
# Method in brief: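 Wild-type cells were seeded at 1,500 per well and settled 5 hr at 37 C, 5% CO2, then exposed to DMSO-dissolved compounds for 17 hr. Caspase-Glo 3/7 reagent was added, and luminescence was read after 30min at room temperature.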
# [7] = molecular target: Nuclear receptor subfamily 1 group I member 2 (Homo sapiens) (UniProt O75469); test: Human pregnane X receptor (PXR) small molecule agonists, qHTS assay (AID 1346982); further: nearly all actives have a fitted effect of over 35% in size
# Sequence of Nuclear receptor subfamily 1 group I member 2 (Homo sapiens) (O75469 whole entry, looked up): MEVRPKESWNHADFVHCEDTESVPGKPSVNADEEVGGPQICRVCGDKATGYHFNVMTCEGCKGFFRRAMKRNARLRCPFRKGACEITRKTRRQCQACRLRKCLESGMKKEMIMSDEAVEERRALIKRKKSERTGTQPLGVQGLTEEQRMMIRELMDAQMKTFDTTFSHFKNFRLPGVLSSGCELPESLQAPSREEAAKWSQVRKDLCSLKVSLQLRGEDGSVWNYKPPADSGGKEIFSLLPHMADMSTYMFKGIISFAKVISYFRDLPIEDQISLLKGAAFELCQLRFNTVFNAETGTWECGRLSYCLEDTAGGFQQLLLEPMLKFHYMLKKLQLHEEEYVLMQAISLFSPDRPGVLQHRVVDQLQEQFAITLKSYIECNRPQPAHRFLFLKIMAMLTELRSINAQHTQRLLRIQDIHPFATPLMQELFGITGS
# Method in brief: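 Reporter HepG2 cells expressing PXR-Luc are cultured in charcoal-stripped FBS (5%), treated with compounds for 24 hr at 37 C, and assayed by ONE-Glo luminescence after 30 min at room temperature.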
# [8] = molecular target: Nuclear receptor subfamily 1 group I member 2 (Rattus norvegicus) (UniProt Q9R1A7); test: Rat pregnane X receptor (rPXR) activation by small molecules, qHTS assay (AID 1346983); settings: rPXR luciferase reporter cells, One-Glo luminescence, 24 h; max activation: hits give high values; further: nearly all actives have a fitted effect of over 20% in size
# Sequence of Nuclear receptor subfamily 1 group I member 2 (Rattus norvegicus) (Q9R1A7 whole entry, looked up): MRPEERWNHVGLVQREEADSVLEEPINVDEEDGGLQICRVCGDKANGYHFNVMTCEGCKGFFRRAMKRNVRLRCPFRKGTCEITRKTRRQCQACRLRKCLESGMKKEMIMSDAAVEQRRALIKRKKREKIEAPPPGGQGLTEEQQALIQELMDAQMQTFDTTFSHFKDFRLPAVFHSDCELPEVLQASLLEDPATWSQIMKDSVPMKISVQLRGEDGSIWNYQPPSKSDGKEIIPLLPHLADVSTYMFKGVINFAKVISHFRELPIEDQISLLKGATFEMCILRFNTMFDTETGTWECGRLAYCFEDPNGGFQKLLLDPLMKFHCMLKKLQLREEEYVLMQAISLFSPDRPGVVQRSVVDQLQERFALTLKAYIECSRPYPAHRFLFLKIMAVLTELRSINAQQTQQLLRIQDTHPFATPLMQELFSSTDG
# Method in brief: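 Cell-based rPXR luciferase reporter assay, 2,000 cells per well, rested 5hr at 37 C before compound addition in DMSO, then 24 hr at 37 C. One-Glo reagent was added and luminescence read after 30 min at room temperature.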
# [9] = molecular target: Nuclear receptor subfamily 1 group I member 2 (Homo sapiens) (UniProt O75469); test: CYP3A4 induction through human pregnane X receptor (PXR) by small molecules, qHTS assay (AID 1346984); further: nearly all actives have a fitted effect of over 40% in size
# Method in brief: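 Induction measured in HepG2-based DPX-2 cells co-expressing human PXR and a CYP3A4 promoter-driven luciferase. After a 24-hour compound exposure, cells received CYP3A4 luciferin substrate at 3uM final for 3 hours, and light output was then recorded.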
# [10] = molecular target: Nuclear receptor subfamily 1 group I member 2 (Homo sapiens) (UniProt O75469); test: Human pregnane X receptor (PXR) activation by small molecules, qHTS assay (AID 1346985); further: nearly all actives have a fitted effect of over 40% in size
# Method in brief: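 DPX-2 cells (HepG2 co-transfected with a PXR response element and a CYP3A4-promoter luciferase construct) were seeded at 2,000 per well, rested 5 hr at 37C, then exposed to DMSO-dissolved compounds for 24 hr. Activation was read as luciferase luminescence.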
# [11] = molecular target: Cytochrome P450 2D6 (Homo sapiens) (UniProt P10635); test: Cytochrome P450 Family 2 Subfamily D Member 6 (CYP2D6) small molecule antagonists: luciferase reporter qHTS assay (AID 1671196); further: series mostly up to about 120 µM; nearly all actives have a fitted effect of over 50% in size
# Sequence of Cytochrome P450 2D6 (Homo sapiens) (P10635 whole entry, looked up): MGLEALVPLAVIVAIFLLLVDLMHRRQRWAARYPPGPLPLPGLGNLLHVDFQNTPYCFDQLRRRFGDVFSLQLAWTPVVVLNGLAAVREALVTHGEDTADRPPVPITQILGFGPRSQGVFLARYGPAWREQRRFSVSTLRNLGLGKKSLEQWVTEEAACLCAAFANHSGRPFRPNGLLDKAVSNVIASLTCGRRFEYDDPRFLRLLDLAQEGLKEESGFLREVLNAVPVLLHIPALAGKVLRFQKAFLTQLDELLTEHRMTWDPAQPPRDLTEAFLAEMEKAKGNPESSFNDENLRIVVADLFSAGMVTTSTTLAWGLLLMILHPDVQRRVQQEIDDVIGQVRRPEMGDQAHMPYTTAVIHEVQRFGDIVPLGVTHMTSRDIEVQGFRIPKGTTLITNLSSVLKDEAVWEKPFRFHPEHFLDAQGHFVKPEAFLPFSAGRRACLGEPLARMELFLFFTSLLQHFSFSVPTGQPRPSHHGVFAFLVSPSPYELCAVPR
# Method in brief: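 Test chemicals meet CYP2D6 plus proluciferin substrate (10 min, RT); NADPH regenerating solution then drives turnover for 1 h. Detection reagent halts the reaction; luminescence measured after 20 min.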
# [12] = molecular target: Cytochrome P450 2C19 (Homo sapiens) (UniProt P33261); test: Cytochrome P450 Family 2 Subfamily C Member 19 (CYP2C19) small molecule antagonists: luciferase reporter qHTS assay (AID 1671197); further: nearly all actives have a fitted effect of over 65% in size; further: potency means the concentration at half of the fitted maximal effect; on activity change, negative = inhibition: series mostly up to about 120 µM
# Sequence of Cytochrome P450 2C19 (Homo sapiens) (P33261 whole entry, looked up): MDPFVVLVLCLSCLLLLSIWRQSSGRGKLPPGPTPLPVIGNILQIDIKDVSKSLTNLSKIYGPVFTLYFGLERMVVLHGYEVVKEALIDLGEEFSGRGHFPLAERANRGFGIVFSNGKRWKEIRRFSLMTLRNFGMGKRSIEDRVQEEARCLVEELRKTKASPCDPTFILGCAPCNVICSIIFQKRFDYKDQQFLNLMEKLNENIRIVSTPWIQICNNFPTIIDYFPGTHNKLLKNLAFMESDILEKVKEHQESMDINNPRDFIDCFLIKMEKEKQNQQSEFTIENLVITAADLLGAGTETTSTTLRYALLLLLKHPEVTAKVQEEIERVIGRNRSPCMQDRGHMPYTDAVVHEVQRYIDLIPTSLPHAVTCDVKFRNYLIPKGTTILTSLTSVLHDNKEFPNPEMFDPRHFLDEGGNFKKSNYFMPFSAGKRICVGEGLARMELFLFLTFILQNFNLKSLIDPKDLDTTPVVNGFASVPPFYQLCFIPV
# Method in brief: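 Relative luminescence units recorded 20 min after the detection reagent stopped a 1 h, 37C CYP2C19 reaction on proluciferin substrate, which was started by NADPH regeneration following 10 min room-temperature compound preincubation; ketoconazole positive control.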
# [13] = molecular target: Cytochrome P450 1A2 (Homo sapiens) (UniProt P05177); test: Cytochrome P450 Family 1 Subfamily A Member 2 (CYP1A2) small molecule antagonists: luciferase reporter qHTS assay (AID 1671199); further: series mostly up to about 120 µM; nearly all actives have a fitted effect of over 50% in size
# Sequence of Cytochrome P450 1A2 (Homo sapiens) (P05177 whole entry, looked up): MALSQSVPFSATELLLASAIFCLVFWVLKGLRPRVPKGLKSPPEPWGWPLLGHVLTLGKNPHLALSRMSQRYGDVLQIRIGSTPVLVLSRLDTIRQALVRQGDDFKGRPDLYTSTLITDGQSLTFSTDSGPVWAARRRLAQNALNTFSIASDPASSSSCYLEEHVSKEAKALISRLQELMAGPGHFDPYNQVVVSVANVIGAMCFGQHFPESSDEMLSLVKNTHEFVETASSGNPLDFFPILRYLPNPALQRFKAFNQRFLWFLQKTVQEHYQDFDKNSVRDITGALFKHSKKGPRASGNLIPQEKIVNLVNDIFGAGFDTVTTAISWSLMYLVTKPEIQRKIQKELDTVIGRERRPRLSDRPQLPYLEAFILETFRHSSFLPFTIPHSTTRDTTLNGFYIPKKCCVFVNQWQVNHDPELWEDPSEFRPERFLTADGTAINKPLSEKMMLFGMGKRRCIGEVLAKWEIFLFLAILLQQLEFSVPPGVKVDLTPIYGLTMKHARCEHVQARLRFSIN
# Method in brief: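 Steps: enzyme-substrate mix dispensed; test compounds and furafylline control pinned in; 10 min room temperature; NADPH regeneration solution added, 1 h; reaction stopped with luciferin detection reagent; luminescence read after 20 min.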
# [14] = molecular target: Voltage-gated inwardly rectifying potassium channel KCNH2 (Homo sapiens) (UniProt Q12809); test: Human Ether-a-go-go-Related Gene (hERG) channel small molecule antagonists: fluorescence cell-based qHTS assay (AID 1671200)
# Sequence of Voltage-gated inwardly rectifying potassium channel KCNH2 (Homo sapiens) (Q12809 whole entry, looked up): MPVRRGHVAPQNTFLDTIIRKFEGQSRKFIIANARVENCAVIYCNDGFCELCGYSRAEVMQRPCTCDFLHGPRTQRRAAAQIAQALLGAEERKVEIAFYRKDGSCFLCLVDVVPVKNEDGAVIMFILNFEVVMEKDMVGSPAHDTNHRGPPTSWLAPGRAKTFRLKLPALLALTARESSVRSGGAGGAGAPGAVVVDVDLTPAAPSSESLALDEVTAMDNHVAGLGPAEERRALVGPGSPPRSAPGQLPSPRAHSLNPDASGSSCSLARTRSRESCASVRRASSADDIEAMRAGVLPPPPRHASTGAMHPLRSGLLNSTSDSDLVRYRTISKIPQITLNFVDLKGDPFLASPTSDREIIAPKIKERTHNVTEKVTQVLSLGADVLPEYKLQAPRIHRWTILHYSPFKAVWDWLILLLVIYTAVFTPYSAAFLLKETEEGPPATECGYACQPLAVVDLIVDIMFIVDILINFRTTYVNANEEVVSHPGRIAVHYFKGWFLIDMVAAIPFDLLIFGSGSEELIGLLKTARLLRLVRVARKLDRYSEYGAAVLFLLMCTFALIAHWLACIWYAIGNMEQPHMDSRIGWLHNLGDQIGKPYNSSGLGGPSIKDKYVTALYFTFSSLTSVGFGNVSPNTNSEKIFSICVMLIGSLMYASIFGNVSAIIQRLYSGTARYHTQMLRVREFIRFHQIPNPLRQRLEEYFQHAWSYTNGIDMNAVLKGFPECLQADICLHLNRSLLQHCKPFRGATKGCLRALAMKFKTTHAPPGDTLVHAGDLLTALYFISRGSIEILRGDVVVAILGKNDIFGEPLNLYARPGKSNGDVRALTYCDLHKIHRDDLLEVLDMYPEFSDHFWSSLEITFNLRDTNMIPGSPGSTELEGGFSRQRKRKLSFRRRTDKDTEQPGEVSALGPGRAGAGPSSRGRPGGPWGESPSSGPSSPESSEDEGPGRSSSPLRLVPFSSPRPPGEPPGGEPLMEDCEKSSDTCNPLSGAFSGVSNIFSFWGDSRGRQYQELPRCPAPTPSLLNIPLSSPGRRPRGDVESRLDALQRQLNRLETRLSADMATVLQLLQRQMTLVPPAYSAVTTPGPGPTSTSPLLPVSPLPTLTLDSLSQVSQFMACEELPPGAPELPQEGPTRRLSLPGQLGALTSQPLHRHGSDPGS
# Method in brief: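 Fluorescence at 540 nm emission (480 nm excitation) was recorded kinetically for 2 min at 1-second intervals once the thallium-containing stimulus reached cells previously loaded with FluxOR II dye.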
# [15] = molecular target: Cytochrome P450 3A4 (Homo sapiens) (UniProt P08684); test: Cytochrome P450 Family 3 Subfamily A Member 4 (CYP3A4) small molecule antagonists: luciferase reporter qHTS assay (AID 1671201); further: nearly all actives have a fitted effect of over 50% in size; further: potency means the concentration at half of the fitted maximal effect; on activity change, negative = inhibition: series mostly up to about 120 µM
# Sequence of Cytochrome P450 3A4 (Homo sapiens) (P08684 whole entry, looked up): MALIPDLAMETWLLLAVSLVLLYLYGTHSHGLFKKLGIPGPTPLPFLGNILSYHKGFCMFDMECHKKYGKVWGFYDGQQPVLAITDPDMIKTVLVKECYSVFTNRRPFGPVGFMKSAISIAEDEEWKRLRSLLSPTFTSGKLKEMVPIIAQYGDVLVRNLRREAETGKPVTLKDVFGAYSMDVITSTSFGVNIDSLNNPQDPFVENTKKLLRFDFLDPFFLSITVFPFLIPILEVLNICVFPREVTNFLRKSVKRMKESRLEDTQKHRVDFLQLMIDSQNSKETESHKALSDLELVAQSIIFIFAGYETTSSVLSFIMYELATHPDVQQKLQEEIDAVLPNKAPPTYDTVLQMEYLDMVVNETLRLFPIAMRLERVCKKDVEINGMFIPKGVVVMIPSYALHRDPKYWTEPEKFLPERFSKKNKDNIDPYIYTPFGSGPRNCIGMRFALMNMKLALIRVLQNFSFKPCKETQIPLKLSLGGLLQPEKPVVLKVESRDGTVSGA
# Method in brief: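 qHTS, 1536-well. CYP3A4 + proluciferin substrate, cpd 10 min RT → NADPH regen 1 h RT → detection reagent 20 min → luminescence (RLU). Ketoconazole positive control.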
# [16] = qHTS assay to identify small molecule agonists of the TGF-beta/Smad signaling pathway (AID 1346859; active means well fitted activation curve with a large enough effect in the signal ratio in the repeat runs, not every such curve was filed as active; the % refers to the signal ratio; further: series mostly up to about 77 µM)
# Method in brief: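 Reporter line: HEK 293T with stably integrated SBE-controlled beta-lactamase. Compound exposure lasts 5 hr at 37 C and 5% CO2; substrate loading follows for 2 hr at room temperature, with emission read at 460 and 530 nm.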
# [17] = molecular target: Thyrotropin-releasing hormone receptor (Homo sapiens) (UniProt P34981); test: qHTS assay to identify small molecule antagonists of the thyrotropin-releasing hormone receptor (TRHR) signaling pathway (AID 1346877; active means well fitted inhibition curve with a large enough effect in the repeat runs, not every such curve was filed as active; further: series mostly up to about 51 µM)
# Sequence of Thyrotropin-releasing hormone receptor (Homo sapiens) (P34981 whole entry, looked up): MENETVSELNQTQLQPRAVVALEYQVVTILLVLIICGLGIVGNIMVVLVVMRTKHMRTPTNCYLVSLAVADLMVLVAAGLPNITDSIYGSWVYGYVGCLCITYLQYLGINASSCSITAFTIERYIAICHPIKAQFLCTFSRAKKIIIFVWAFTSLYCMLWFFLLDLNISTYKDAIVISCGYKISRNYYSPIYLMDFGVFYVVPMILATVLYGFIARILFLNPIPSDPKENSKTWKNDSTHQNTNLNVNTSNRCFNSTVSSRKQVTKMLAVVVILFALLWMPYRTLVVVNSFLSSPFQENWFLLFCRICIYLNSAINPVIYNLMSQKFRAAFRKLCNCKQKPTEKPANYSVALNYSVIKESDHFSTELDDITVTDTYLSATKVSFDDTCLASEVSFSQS
# Method in brief: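 Kinetic fluorescence (3 min, 1 s resolution) following stimulation with TRH at 1 nM final; HEK293 cells bearing human TRHR; 5 min compound preincubation at RT; concentration-response over 15 points, triplicates.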
# [18] = molecular target: Thyrotropin-releasing hormone receptor (Homo sapiens) (UniProt P34981); test: qHTS assay to identify small molecule agonists of the thyrotropin-releasing hormone receptor (TRHR) signaling pathway (AID 1346891; calls by dose curve;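 further: HEK293 cells expressing TRHR with calcium dye readout; series mostly up to about 58 µM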)
# Method in brief: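 Cells: TRHR-Hek293, seeded and incubated 18 h. Dye loading: 2 h at 37 °C. Compound added from DMSO stock by pin tool. Read-out: kinetic calcium fluorescence over 3 min.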
# [19] = Caspase-3/7 induction in HepG2 cells by small molecules, qHTS cell viability counter screen (AID 1346981); further: series mostly up to about 92 µM; nearly all actives have a fitted effect of over 30% in size
# Method in brief: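 In this quantitative HTS counter screen, compounds delivered in DMSO were left on unmodified HepG2 cells for 16 hr at 37 C. Viability was then determined fluorometrically with CellTiter-Fluor, in parallel with caspase-3/7 induction in the same wells.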
# [20] = molecular target: Cytochrome P450 2C9 (Homo sapiens) (UniProt P11712); test: Cytochrome P450 Family 2 Subfamily C Member 9 (CYP2C9) small molecule antagonists: luciferase reporter qHTS assay (AID 1671198); further: nearly all actives have a fitted effect of over 50% in size; further: potency means the concentration at half of the fitted maximal effect; on activity change, negative = inhibition: series mostly up to about 120 µM
# Sequence of Cytochrome P450 2C9 (Homo sapiens) (P11712 whole entry, looked up): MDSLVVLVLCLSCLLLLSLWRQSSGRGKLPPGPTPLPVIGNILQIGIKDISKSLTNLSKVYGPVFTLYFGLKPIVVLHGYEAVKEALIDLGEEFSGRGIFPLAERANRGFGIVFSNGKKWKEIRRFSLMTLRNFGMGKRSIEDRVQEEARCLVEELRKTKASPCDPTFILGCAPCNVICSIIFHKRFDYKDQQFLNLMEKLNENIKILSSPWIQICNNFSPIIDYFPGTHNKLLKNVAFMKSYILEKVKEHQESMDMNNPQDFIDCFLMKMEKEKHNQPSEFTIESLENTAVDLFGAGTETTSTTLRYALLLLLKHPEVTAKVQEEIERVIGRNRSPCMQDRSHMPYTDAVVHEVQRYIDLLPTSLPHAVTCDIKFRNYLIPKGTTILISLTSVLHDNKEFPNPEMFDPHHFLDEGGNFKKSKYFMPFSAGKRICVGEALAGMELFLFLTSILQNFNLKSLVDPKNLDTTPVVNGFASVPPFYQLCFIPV
# Method in brief: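 CYP2C9 activity was measured with a P450-Glo proluciferin substrate. Enzyme–substrate mix was held with compound for 10 min at room temperature, then NADPH regeneration solution was added for 1 h at 37C. Luciferin product was read as luminescence.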
smiles,measurement,setting,value
O=c1[nH]c(=O)c2ccccc2o1,outcome,[1],inactive
same,outcome,[2],inactive
same,Potency,[3],inactive
same,outcome,[4],inactive
same,Potency,[5],inactive
same,outcome,[6],inactive
same,Potency,[7],inactive
same,max activation,[8],-5.11%
same,outcome,[9],inactive
same,Potency,[10],inactive
same,Potency,[11],inactive
same,Potency,[12],inactive
same,Potency,[13],inactive
same,Potency,[14],inactive
same,Potency,[15],inactive
CCS(=O)(=O)CCn1c([N+](=O)[O-])cnc1C,outcome,[1],inactive
same,outcome,[16],inactive
same,outcome,[17],inactive
same,outcome,[18],inactive
same,Potency,[3],inactive
same,outcome,[4],inactive
same,Potency,[5],inactive
same,outcome,[6],inactive
same,Potency,[14],inactive
FC(F)(F)c1ccc(Cl)cc1Cl,outcome,[1],inactive
same,outcome,[2],inactive
same,outcome,[17],inactive
same,outcome,[18],inactive
same,Potency,[3],inactive
same,outcome,[4],inactive
same,Potency,[5],inactive
same,outcome,[6],inactive
same,Potency,[19],inactive
same,Potency,[11],inactive
same,Potency,[20],inactive
same,Potency,[13],inactive
same,Potency,[14],inactive
same,Potency,[15],inactive
C[C@H]1O[C@H](O[C@H]2[C@H](O)[C@@H](O)[C@@H](O[C@H]3[C@H](O)[C@@H](O)[C@H](O)O[C@@H]3CO)O[C@@H]2CO)[C@H](O)[C@@H](O)[C@@H]1N[C@H]1C=C(CO)[C@@H](O)[C@H](O)[C@H]1O,outcome,[1],inactive
same,outcome,[2],inactive
same,outcome,[17],inactive
same,outcome,[18],inactive
same,Potency,[3],inactive
same,outcome,[6],inactive
same,Potency,[19],inactive
same,max activation,[8],-1.07%
same,Potency,[11],inactive
same,Potency,[12],inactive
same,Potency,[20],inactive
same,Potency,[13],inactive
same,Potency,[14],inactive
same,Potency,[15],inactive
C[Si]1(C)N[Si](C)(C)N[Si](C)(C)N1,outcome,[1],inactive
same,outcome,[2],inactive
same,outcome,[17],inactive
same,Potency,[3],inactive
same,Potency,[5],inactive
same,outcome,[6],inactive
same,Potency,[19],inactive
same,Potency,[7],inactive
same,Potency,[11],inactive
same,Potency,[12],50.2 µM (active)
same,Potency,[20],63.3 µM (active)
same,Potency,[14],inactive
same,Potency,[15],6.33 µM (active)
Cc1nc(C)nc(N2C[C@@H](C)N(c3ccnc([C@@H](C)O)n3)[C@@H](C)C2)n1,outcome,[1],inactive
same,outcome,[2],inactive
same,Potency,[3],inactive
same,outcome,[4],inactive
same,Potency,[5],inactive
same,outcome,[6],inactive
same,Potency,[7],inactive
same,Potency,[11],inactive
same,Potency,[12],inactive
same,Potency,[20],inactive
same,Potency,[14],inactive
same,Potency,[15],inactive
O=C(c1ccc2c(c1)C(=O)OC2=O)c1ccc2c(c1)C(=O)OC2=O,outcome,[1],inactive
same,outcome,[2],inactive
same,outcome,[17],inactive
same,outcome,[18],inactive
same,Potency,[3],inactive
same,Potency,[5],inactive
same,outcome,[6],inactive
same,Potency,[19],inactive
same,Potency,[7],inactive
same,Potency,[11],inactive
same,Potency,[12],inactive
same,Potency,[14],inactive
same,Potency,[15],inactive
O=CO,"viability change, negative = cytotoxic",[1],-0.889% [at 6.97 µM]
same,"activity change, negative = cytotoxicity",[2],8.49% [at 6.97 µM]
same,"activity change, negative = cytotoxicity",[3],-2.18% [at 8.39 µM]
same,caspase activation,[4],0.203% [at 8.39 µM]
same,"activity change, negative = cytotoxicity",[5],-2.32% [at 8.39 µM]
same,caspase-3/7 activation,[6],0.126% [at 8.39 µM]
same,"activity change, negative = cytotoxicity",[19],4.68% [at 8.39 µM]
same,"activity change, negative = inhibition",[14],-0.636% [at 6.97 µM]
NC(=O)NC(=O)Cc1ccccc1,outcome,[1],inactive
same,outcome,[16],inactive
same,outcome,[17],inactive
same,outcome,[18],inactive
same,Potency,[3],inactive
same,outcome,[4],inactive
same,Potency,[5],inactive
same,outcome,[6],inactive
same,Potency,[7],inactive
same,max activation,[8],-4.53%
same,outcome,[9],inactive
same,Potency,[10],inactive
same,Potency,[11],inactive
same,Potency,[20],inactive
same,Potency,[14],inactive
same,Potency,[15],inactive
